DT40 TDP1 no CPT – qHTS for Inhibitors of human tyrosyl-DNA phosphodiesterase 1 (TDP1): qHTS in cells in absence of CPT; DT40 Tdp1-/- hTDP1 cells, no CPT, ATP luminescence, 48 h; Potency, µM (highest dose often 46.2 µM), usual class: inhibitors; 420,000 compounds, 15% hits; AID 686978, 2013; further: nearly all actives have a fitted effect of over 55% in size
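Growth of hTDP1-complemented DT40 Tdp1-knockout cells is measured by ATP luminescence after at least 48 hr compound exposure at 37 °C, with DMSO substituting for the 20 nM CPT used in the parallel screen.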
IL-1B inflam inh – inflammasome signaling inhibition, IL-1 beta readout; AID 743279; THP-1 LPS/ATP IL-1B secretion, AlphaLISA, 16 h; stronger effect = lower value; activity change, % at 57.5 µM; 360,000 compounds, 4.7% hits; in the data active means activity change below about -50%; inconclusive means mostly about -30% to -49%
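THP-1 cells pretreated 1 hr with compounds (up to 57.5 uM final), then stimulated with LPS (250 ng/mL final) plus ATP (1.25 mM final); secreted IL-1B measured by AlphaLISA after 16 hr, decreased signal indicating inhibition.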
TDP1 inh – blocks human tyrosyl-DNA phosphodiesterase 1. recombinant TDP1, AlphaScreen DNA substrate cleavage. 350,000 compounds, 0.28% hits. Potency, µM (top dose mostly 130 µM), actives largely listed as inhibitors. Q9NUW8. AID 485290; further: nearly all actives have a fitted effect of over 40% in size
Target sequence (Q9NUW8 whole entry, looked up): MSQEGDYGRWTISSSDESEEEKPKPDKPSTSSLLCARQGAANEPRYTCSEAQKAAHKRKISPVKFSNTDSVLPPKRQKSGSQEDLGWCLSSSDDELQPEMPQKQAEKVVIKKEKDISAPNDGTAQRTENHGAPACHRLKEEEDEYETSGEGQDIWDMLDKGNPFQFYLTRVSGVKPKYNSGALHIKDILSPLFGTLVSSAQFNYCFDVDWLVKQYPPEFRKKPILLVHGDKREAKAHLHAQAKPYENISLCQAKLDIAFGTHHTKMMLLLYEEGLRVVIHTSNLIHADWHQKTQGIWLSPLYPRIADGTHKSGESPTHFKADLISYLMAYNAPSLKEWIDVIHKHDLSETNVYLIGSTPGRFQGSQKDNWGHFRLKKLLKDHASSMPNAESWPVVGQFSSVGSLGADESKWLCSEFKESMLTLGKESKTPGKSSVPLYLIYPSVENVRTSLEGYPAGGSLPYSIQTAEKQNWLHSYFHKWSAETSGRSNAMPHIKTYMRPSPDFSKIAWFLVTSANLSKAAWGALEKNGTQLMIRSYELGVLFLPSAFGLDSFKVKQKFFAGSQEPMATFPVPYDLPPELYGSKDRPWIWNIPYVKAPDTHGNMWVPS
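E. coli-derived human Tdp1, 1 nM final. Cpd preinc 15 min RT; substrate 15 nM final, 5 min RT; AS bead mix 10 ug/ml final, 10 min RT. Signal loss = tyrosine-FITC cleavage. No-enzyme wells = max signal.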
Six1-Eya2 inh – inhibitors of human Six1/Eya2 interaction. Q15475+O00167. AlphaScreen GST-Six1/His-Eya2 binding, biochemical; stronger effect = lower value. activity change, % (test concentration not listed). 360,000 compounds, 0.56% hits. AID 651725; in the data active means activity change below about -65%; inconclusive means mostly about -30% to -63%
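GST-Six1 + His-Eya2 (5X stock: 250/500 nM); Tris pH 8.0, 300 mM NaCl, 0.05% BSA, 0.02% Tween 20; GSH donor/Ni acceptor beads; 1 h 37 °C dark; AlphaScreen readout.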
CtBP-E1A inh – inhibitors of CtBP/E1A interaction; 340,000 compounds, 0.49% hits; activity change, % (test concentration not listed); AlphaScreen GST-E1A/His-CtBP binding, 1536-well; stronger effect = lower value; in the data active means activity change below about -65%; inconclusive means mostly about -30% to -63%
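In 5 uL wells, 23 nL compound meets equimolar GST-E1A and His-CtBP (5X stock 125 nM each) for 2 h, 37 °C. Beads (5X, 50 ug/mL) then 1 h, 37 °C, dark.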
TDP1 cell CPT – DT40-hTDP1 cell growth loss with CPT. Potency, µM (titrated, usually from 46.2 µM), most hits filed as inhibitors. 420,000 compounds, 12% hits. AID 686979. chicken DT40 Tdp1-/-;hTDP1 cells + 20 nM CPT, ATP luminescence, 48 h; further: nearly all actives have a fitted effect of over 55% in size
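Cell growth measured by CellTiter-Glo luminescence after a minimum 48 h, 37 C compound exposure with 20 nM CPT in Tdp1-knockout DT40 cells stably expressing hTDP1, seeded 400/well; qHTS titration format.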
Numbers stand for hits; n = inactive; u = inconclusive; x = not tested or not shown; [ ] = another dose, or the depositor's remark. Rows were chosen to be rich in hits. Some 18% of all compounds tested hit in one or more screens of this group. Unless noted, the call rests on the fitted dose curve; in most records, active means well fitted curve in the direction sought with a large enough effect; inconclusive means small, poorly fitted or top-dose-only effect, or another doubt; inactive means no such curve, though single readings can be large; an effect the other way counts as inactive or inconclusive.

SMILES | DT40 TDP1 no CPT | IL-1B inflam inh | TDP1 inh | Six1-Eya2 inh | CtBP-E1A inh | TDP1 cell CPT
O=C(CCc1ccccc1)NNC(=O)Nc1ccc(Br)cc1 | n | n | n | n | n | n
O=[N+]([O-])c1ccc(N2CCN(C(=S)Nc3cccc(F)c3)CC2)cc1 | 9.2µM | n | n | n | x | 8.2µM
COc1ccc(C(=N/O)/C(=N/O)c2ccc(OC)cc2)cc1 | n | n | n | n | n | n
CCOc1ccc(OCc2ccc(C(=O)N(CC)CC)cc2)cc1 | 15µM | n | n | n | x | u
CN1c2ccccc2C2(C)CCCC3=Cc4cc([N+](=O)[O-])cc([N+](=O)[O-])c4OC312 (stereo not drawn) | 23.1µM | n | n | n | n | 14.6µM
O=C(NCc1ccco1)c1cc2cc3ccc(Cl)cc3nc2o1 | u | n | n | n | n | u
CSc1cccc(Nc2cc(C(=O)NCCc3ccc(Cl)cc3)c3ccccc3n2)c1 | 7.3µM | x | n | x | x | 4.6µM
COC(=O)c1ccc(-n2cncn2)c([N+](=O)[O-])c1 | n | n | n | n | n | n
Nc1cccc(-c2cc3ccccc3oc2=O)c1 | n | n | n | n | n | n
COc1ccc(N2CCN(CCNC(=O)Nc3cc(Cl)ccc3OC)CC2)cc1 | u | n | x | n | x | u
CCOc1ccc(C2C(C(=O)OC)=C(C)N=C3SCCC(=O)N32)cc1OCC (stereo not drawn) | n | n | n | n | n | n
Cc1ccc(S(=O)(=O)N2CCCc3cc(NS(=O)(=O)c4ccc(F)cc4)ccc32)cc1 | 18µM | x | n | x | x | u
Cc1cccc(OCC(=O)NC(C)C(=O)N/N=C/c2c(OCc3ccccc3)ccc3ccccc23)c1 (stereo not drawn) | u | n | n | n | n | u
COCCN(CCOC)C(=O)c1ccc(NS(=O)(=O)c2ccc3c(c2)OCCO3)cc1 | n | n | n | n | n | n
Cc1cccc2cc(CN(Cc3cccs3)S(=O)(=O)c3ccc4c(c3)OCCO4)c(=O)[nH]c12 | 23µM | n | n | n | n | u
COc1ccc(N(CCCN2C(=O)c3cccc4cccc(c34)C2=O)C(=O)c2cccc(OC)c2)cc1 | 10µM | n | n | n | n | 13µM
COc1ccc(/C=N/NC(=O)c2nc(-c3ccccc3)n(-c3ccccc3)n2)cc1OC | u | n | n | u | u | u
O=C(NC1CCN(S(=O)(=O)c2ccc(Cl)c(F)c2)CC1)c1cccnc1 | n | n | x | n | n | n
CCc1sc(C(=O)NCCc2ccc(S(N)(=O)=O)cc2)cc1Br | 16µM | u | n | n | n | u
Cc1ccc(C)c(Nc2ncnc(N)c2[N+](=O)[O-])c1 | n | n | n | n | n | n
O=c1c2ccccc2nc(/C=C/c2ccc([N+](=O)[O-])o2)n1CCCO | 1.16µM | -110.6 | n | n | n | 0.581µM
C=CCN(C(=O)c1ccccc1)c1ccc(OC)cc1 | 22.4µM | n | n | n | n | 12.6µM
CC(=O)Nc1ccc(S(=O)(=O)N2CCN(c3cc4c(cc3[N+](=O)[O-])n(C)c(=O)n4C)CC2)cc1 | 18.4µM | n | n | n | n | u
COCCn1c(SCC(=O)Nc2ccc(OC)cc2)nc2c(oc3ccccc32)c1=O | x | x | n | x | x | x
CCCCCCC(=O)NN1CCN(C)CC1 | n | n | n | n | n | n
SMILES | DT40 TDP1 no CPT | IL-1B inflam inh | TDP1 inh | Six1-Eya2 inh | CtBP-E1A inh | TDP1 cell CPT
CCN(CC)S(=O)(=O)c1ccc(Oc2ccc(S(=O)(=O)N(CC)CC)cc2)cc1 | 5.8µM | u | n | n | n | 18.4µM
Cc1ccc(C)c(Nc2nc(N)c3ccccc3n2)c1 | 18µM | x | n | n | n | u
CC(=O)O[C@H]1C[C@@]2(O)[C@@H](OC(=O)c3ccccc3)C3[C@@](C)([C@@H](O)C[C@H]4OC[C@@]34OC(C)=O)[C@@H](O)[C@H](OC(C)=O)C(=C1C)C2(C)C (stereo partly drawn) | 18.4µM | n | x | n | n | 16.4µM
COc1ccc(Nc2nn(-c3ccc(OC(F)(F)F)cc3)nc2C(C)=O)cc1 | n | x | n | x | x | n
Cc1ccc(CN2C(=O)CCSc3ccc(Cl)cc32)cc1 | u | n | n | n | n | n
O=C(NC1=NCCS1)C1CCCCC1 | n | n | n | n | n | n
COc1ccc2nc3sc(C(=O)NCCCN4CCc5ccccc5C4)cc3cc2c1 | 16µM | n | n | u | u | u
CC1=CC2=NC(=O)/C(=C\c3cc(C)n(-c4ccccc4F)c3C)C(=N)N2O1 | 29.1µM | n | n | n | n | n
c1cncc(OC2CCN(Cc3ccc4c(c3)CN(Cc3ccc5c(c3)OCCO5)CCO4)CC2)c1 | 16µM | x | x | x | x | u
COc1cc(-c2noc(-c3ccc(N4CCN(C)CC4)c([N+](=O)[O-])c3)n2)cc(OC)c1OC | 3.26µM | x | n | x | x | 3.26µM
CCN1C(=NCCc2c[nH]c3ccccc23)N[C@@H](c2ccccc2)[C@H](C(=O)OC)[C@H]1C | 18µM | n | x | n | n | 9.2µM
CC1=C(C(=O)Nc2ccccc2)C(c2ccncc2)C(C#N)=C(SCC(=O)Nc2ccccc2)N1 (stereo not drawn) | u | u | n | n | n | u
O=C1CC(c2ccc(S(=O)(=O)NCCOc3ccccc3)cc2)CN1 (stereo not drawn) | n | n | n | n | n | n
Cc1cc(C(=O)CN2c3cccc4cccc(c34)S2(=O)=O)c(C)n1C | 3.3µM | n | n | n | n | 4.6µM
O=C(CSc1nnc(CN2CCCC2)n1-c1ccccc1)c1ccc2c(c1)OCO2 | 16µM | n | n | n | n | u
O=S(=O)(c1ccccc1)N1CCN(Cc2cc3c(cc2Br)OCCO3)CC1 | u | n | n | n | n | u
CNC(=O)CCc1nc(-c2ccc(C(C)(C)C)cc2)no1 | 13µM | n | n | n | n | u
COc1ccc(C(=O)Nc2nccs2)cc1 | n | n | x | n | n | n
CC(=O)CCc1oc2c([N+](=O)[O-])cccc2c1-c1ccc(C)o1 | u | n | n | n | n | u
CCOc1ccc(N/C(SCc2cccc([N+](=O)[O-])c2)=C(/C#N)C(N)=O)cc1 | 21µM | -73 | n | n | n | u
CO/N=C/C(=N\Nc1ccc(OC)cc1)C(=O)c1ccc(F)cc1 | u | n | n | n | x | u
Cc1cc(C)c2oc(=O)cc(CN3CCC(C)CC3)c2c1 | 26µM | n | x | n | n | u
O=C(NCCSc1ccccn1)c1ccc(Cl)cc1Cl | u | n | n | n | n | u
CCOC(=O)Cn1c(=N)n(CCOc2ccc3ccccc3c2)c2ccccc21 | u | n | n | n | n | 18µM
CCN(c1ccccc1)S(=O)(=O)c1ccc(C(=O)N2CCN(c3ccccc3)CC2)cc1 | 20.6µM | n | n | n | n | u
Cc1cc(C)cc(C(=O)N2CC(C)SC2=Nc2cccc(S(=O)(=O)N(C)C)c2)c1 (stereo not drawn) | u | n | n | n | n | u
COc1ccc(C)cc1NS(=O)(=O)c1ccc2c(c1)[C@H]1C=CC[C@H]1[C@@H](c1cccc(Cl)c1)N2 | 21µM | x | x | x | x | 13µM
COc1ccc(-c2cnc3c(NC(C)=O)cc(-c4ccc(C(=O)N5CCOCC5)cc4)cn23)cc1OC | 23µM | u | x | n | n | u
Cc1ccc2oc3c(c(=O)c2c1)C(c1cccc(O)c1)N(CCCN1CCOCC1)C3=O (stereo not drawn) | u | x | n | x | x | u
CC1=C(c2ccc(C)c(C)c2)S(=O)(=O)N=C1N1CCC(C(=O)N2CCC(C)CC2)CC1 | 6.5µM | x | n | x | x | u
